Legend:
Assay in all cases: DAPPL (digital affinity profiling via proximity ligation, sequencing); 10 mM Tris-HCl pH 7.5, 50 mM NaCl, 1 mM DTT, 4% glycerol, room temperature, 30 min; GST-TFs on glutathione beads, 16-mer random dsDNA library, 0.1% formaldehyde crosslink after washing; high values mean tight binding
[1] = target: T1, FEV (Homo sapiens, UniProt Q99581 1-238); conditions: protein: recombinant; tags: N-terminal GST; dsDNA, one strand shown
T1 sequence: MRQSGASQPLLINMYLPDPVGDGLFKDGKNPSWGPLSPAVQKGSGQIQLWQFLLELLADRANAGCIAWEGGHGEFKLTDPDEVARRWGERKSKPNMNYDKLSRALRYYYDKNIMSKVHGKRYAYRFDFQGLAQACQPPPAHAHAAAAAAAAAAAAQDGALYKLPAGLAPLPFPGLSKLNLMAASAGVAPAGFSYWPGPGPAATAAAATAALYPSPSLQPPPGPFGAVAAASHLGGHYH
How it was run: (§1)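 The binding signal reported is, for every hexamer, its read frequency for a factor over its read frequency for the tag-only sample. Reads came from pools of yeast-expressed, GST-fused human transcription factors on glutathione beads, barcoded with DNA and mixed with that sample, which were incubated with 200 nmole of a random double-stranded 16-mer DNA library in Tris/NaCl/DTT/glycerol buffer at room temperature for 30 min. After washing, the pools were crosslinked with 0.1% formaldehyde, proximity-ligated with BsaI/T4 ligase for 1 h at 37 °C, PCR-amplified and sequenced on an Illumina NextSeq500.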

[2] = target: ETV5 (Homo sapiens, UniProt P41161 1-510); conditions: protein: recombinant; tags: N-terminal GST; dsDNA, one strand shown
Sequence of ETV5 (P41161 whole entry): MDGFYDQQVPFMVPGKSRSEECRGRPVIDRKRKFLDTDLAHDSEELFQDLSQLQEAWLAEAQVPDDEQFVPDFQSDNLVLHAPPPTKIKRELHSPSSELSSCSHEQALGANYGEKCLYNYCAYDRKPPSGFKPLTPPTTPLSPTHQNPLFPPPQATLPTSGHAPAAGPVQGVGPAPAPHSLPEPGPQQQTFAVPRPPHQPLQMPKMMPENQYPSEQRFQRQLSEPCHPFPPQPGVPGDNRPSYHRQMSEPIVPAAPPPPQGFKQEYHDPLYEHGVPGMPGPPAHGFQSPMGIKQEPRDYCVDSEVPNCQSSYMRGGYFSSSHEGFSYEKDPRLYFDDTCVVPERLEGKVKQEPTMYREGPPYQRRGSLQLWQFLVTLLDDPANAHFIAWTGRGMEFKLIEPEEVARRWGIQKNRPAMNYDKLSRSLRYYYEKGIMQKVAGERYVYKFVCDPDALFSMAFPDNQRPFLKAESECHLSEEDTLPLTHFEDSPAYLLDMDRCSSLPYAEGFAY
How it was run: as §1

[3] = target: HSF1 (Homo sapiens, UniProt Q00613 1-529); conditions: protein: recombinant; tags: N-terminal GST; chain copies: 3; dsDNA, one strand shown
Sequence of HSF1 (Q00613 whole entry): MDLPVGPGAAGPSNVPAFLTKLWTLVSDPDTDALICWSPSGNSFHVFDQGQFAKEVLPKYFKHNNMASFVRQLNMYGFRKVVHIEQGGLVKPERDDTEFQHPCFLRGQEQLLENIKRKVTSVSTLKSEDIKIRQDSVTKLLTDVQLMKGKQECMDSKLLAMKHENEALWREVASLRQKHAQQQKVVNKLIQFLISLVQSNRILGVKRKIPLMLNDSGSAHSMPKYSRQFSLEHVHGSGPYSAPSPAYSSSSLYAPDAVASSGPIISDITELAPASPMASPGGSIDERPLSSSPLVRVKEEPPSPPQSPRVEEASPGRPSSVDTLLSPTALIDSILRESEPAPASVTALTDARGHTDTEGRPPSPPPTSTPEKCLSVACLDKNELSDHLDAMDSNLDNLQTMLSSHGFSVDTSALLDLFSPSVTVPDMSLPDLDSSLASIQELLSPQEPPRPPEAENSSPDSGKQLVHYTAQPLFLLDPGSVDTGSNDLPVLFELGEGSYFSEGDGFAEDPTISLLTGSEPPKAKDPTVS
How it was run: as §1

[4] = target: T2, SPIC (Homo sapiens, UniProt Q8N5J4 1-248); conditions: protein: recombinant; tags: N-terminal GST; dsDNA, one strand shown
T2 sequence: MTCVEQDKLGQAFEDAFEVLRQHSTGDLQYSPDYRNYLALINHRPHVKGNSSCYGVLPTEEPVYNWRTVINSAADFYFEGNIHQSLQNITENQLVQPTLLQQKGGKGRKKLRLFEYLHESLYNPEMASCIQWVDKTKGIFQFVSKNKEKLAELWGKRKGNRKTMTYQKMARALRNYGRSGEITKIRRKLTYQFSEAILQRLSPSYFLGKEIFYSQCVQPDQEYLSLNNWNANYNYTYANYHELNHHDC
How it was run: as §1

[5] = target: ELF4 (Homo sapiens, UniProt Q99607 1-663); conditions: protein: recombinant; tags: N-terminal GST; dsDNA, one strand shown
Sequence of ELF4 (Q99607 whole entry): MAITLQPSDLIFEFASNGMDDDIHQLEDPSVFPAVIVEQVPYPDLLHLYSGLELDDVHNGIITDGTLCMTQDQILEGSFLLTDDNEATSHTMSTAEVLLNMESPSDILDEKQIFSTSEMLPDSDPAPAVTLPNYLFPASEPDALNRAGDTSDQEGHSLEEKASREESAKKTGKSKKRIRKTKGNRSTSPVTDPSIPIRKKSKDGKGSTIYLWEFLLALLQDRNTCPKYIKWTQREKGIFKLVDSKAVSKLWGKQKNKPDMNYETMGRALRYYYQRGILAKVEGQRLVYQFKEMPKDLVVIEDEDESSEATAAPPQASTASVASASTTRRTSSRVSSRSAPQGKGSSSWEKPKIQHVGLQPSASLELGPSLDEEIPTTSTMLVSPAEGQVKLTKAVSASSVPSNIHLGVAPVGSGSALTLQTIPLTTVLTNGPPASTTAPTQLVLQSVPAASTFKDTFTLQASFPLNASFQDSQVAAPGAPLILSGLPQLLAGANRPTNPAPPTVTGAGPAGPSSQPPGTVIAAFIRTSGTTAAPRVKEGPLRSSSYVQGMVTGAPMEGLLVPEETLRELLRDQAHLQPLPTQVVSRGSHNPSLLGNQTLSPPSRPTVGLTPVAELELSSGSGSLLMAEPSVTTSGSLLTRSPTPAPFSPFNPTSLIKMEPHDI
How it was run: as §1

[6] = target: T3, ELK4 (Homo sapiens, UniProt P28324-2 1-405); conditions: protein: recombinant; tags: N-terminal GST; dsDNA, one strand shown
T3 sequence: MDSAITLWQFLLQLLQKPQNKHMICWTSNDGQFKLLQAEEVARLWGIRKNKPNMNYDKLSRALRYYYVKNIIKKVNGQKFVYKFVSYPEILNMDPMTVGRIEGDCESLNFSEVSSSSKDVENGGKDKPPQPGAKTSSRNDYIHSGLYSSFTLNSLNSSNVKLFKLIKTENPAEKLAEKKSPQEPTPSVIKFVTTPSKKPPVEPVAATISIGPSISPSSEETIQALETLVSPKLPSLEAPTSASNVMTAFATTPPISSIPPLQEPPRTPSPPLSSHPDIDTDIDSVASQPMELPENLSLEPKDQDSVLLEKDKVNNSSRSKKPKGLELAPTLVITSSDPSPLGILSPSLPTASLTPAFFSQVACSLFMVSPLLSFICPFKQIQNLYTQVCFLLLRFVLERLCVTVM
How it was run: as §1

[7] = target: T4, ETV2 (Homo sapiens, UniProt O00321 1-342); conditions: protein: recombinant; tags: N-terminal GST; dsDNA, one strand shown
T4 sequence: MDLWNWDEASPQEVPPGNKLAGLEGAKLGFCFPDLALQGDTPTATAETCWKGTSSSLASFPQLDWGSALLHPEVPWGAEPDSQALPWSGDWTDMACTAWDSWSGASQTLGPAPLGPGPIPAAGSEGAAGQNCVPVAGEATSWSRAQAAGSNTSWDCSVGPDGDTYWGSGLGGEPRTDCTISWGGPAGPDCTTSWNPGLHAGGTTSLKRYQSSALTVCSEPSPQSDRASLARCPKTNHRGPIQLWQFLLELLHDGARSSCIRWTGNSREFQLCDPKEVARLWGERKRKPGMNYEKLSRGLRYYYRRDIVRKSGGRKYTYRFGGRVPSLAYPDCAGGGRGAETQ
How it was run: as §1

[8] = target: T5, ELF3 (Homo sapiens, UniProt P78545 1-371); conditions: protein: recombinant; tags: N-terminal GST; dsDNA, one strand shown
T5 sequence: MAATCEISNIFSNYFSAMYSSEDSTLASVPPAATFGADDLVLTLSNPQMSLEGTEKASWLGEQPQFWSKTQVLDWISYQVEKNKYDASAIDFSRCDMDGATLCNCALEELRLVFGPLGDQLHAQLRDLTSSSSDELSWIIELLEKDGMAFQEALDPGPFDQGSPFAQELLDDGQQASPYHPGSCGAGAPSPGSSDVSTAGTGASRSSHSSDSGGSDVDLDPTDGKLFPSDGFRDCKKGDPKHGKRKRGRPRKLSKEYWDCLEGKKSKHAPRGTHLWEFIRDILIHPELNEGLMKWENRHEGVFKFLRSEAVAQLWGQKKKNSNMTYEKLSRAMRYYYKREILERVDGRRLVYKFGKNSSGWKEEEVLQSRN
How it was run: as §1

[9] = target: CRX (Homo sapiens, UniProt O43186 1-299); conditions: protein: recombinant; tags: N-terminal GST; dsDNA, one strand shown
Sequence of CRX (O43186 whole entry): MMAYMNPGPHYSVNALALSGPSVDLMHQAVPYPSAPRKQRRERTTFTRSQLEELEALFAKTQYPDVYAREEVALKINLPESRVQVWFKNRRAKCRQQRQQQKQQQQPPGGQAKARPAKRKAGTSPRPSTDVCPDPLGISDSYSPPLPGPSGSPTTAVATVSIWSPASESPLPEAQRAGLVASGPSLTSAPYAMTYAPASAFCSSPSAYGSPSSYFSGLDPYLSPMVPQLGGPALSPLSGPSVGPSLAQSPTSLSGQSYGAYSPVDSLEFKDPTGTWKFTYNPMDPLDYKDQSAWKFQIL
How it was run: as §1

[10] = target: ETV1 (Homo sapiens, UniProt P50549 1-477); conditions: protein: recombinant; tags: N-terminal GST; dsDNA, one strand shown
Sequence of ETV1 (P50549 whole entry): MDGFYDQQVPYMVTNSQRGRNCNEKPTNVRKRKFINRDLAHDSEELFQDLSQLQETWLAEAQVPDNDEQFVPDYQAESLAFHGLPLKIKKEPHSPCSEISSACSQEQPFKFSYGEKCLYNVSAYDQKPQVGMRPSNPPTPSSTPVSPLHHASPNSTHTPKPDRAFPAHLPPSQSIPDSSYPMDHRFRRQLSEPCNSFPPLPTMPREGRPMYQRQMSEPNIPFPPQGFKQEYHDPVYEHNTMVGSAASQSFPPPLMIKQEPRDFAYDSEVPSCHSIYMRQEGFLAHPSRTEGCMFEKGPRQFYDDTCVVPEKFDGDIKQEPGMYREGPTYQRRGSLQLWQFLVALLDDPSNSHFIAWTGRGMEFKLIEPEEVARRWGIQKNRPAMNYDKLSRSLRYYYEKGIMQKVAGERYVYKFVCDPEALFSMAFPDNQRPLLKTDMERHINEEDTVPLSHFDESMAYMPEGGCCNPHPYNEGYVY
How it was run: as §1

[11] = target: T6, ERF (Homo sapiens, UniProt P50548 1-548); conditions: protein: recombinant; tags: N-terminal GST; dsDNA, one strand shown
T6 sequence: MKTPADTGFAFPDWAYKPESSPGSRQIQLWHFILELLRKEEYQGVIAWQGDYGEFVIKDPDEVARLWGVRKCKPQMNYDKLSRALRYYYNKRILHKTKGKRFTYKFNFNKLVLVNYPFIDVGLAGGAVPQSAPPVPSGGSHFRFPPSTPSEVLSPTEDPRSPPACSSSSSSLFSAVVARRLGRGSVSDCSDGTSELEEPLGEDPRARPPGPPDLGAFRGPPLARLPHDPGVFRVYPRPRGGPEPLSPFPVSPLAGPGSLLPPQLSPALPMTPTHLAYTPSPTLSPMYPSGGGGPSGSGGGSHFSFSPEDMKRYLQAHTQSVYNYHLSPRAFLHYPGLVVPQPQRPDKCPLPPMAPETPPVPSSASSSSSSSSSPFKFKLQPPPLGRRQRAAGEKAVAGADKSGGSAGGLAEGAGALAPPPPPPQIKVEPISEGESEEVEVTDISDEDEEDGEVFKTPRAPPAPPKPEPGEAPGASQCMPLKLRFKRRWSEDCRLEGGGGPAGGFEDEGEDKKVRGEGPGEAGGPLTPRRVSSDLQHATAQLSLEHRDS
How it was run: as §1

[12] = target: T7, ETV3L (Homo sapiens, UniProt Q6ZN32 1-361); conditions: protein: recombinant; tags: N-terminal GST; dsDNA, one strand shown
T7 sequence: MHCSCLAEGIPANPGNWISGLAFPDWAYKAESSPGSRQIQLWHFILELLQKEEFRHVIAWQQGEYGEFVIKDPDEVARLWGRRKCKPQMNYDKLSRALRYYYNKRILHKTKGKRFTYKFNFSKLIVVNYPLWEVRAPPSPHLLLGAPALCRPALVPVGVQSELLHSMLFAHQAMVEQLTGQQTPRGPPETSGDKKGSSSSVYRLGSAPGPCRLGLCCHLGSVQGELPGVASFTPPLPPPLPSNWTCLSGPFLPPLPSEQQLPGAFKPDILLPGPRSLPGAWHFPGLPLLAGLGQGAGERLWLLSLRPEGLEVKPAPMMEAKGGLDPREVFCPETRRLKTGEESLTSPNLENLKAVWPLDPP
How it was run: as §1

[13] = target: T8, ETS2 (Homo sapiens, UniProt P15036 1-469); conditions: protein: recombinant; tags: N-terminal GST; dsDNA, one strand shown
T8 sequence: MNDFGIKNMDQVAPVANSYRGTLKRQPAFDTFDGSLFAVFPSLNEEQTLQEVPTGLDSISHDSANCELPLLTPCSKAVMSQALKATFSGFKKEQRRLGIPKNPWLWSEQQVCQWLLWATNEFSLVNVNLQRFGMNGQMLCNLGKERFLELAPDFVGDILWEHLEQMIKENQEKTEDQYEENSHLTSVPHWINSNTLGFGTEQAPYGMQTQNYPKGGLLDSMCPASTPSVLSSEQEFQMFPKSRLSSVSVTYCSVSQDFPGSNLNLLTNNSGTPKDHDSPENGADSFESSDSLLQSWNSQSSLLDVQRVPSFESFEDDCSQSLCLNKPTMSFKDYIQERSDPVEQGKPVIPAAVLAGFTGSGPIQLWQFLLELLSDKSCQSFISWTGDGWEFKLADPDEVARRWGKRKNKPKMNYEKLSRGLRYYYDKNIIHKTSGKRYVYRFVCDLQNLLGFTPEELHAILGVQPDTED
How it was run: as §1

[14] = target: T9, SPDEF (Homo sapiens, UniProt O95238 1-335); conditions: protein: recombinant; tags: N-terminal GST; dsDNA, one strand shown
T9 sequence: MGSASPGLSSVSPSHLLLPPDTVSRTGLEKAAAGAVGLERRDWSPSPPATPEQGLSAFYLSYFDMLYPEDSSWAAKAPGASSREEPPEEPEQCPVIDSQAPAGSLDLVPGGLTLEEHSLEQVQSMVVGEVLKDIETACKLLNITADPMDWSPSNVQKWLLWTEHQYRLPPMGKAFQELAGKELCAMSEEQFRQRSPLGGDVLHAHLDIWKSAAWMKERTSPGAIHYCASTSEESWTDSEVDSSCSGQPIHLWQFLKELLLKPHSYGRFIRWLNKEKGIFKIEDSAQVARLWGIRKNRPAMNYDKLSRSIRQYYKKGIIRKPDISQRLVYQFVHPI
How it was run: as §1

[15] = target: T10, ETV7 (Homo sapiens, UniProt Q9Y603 1-341); conditions: protein: recombinant; tags: N-terminal GST; dsDNA, one strand shown
T10 sequence: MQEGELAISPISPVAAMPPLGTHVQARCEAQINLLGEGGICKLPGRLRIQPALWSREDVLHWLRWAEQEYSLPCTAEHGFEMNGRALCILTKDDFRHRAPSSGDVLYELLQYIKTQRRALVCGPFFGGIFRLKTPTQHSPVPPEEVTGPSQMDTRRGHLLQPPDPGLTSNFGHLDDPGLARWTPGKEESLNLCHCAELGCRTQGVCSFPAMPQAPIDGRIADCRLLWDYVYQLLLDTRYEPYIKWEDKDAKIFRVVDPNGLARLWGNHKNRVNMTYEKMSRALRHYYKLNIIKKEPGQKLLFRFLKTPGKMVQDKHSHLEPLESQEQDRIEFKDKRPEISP
How it was run: as §1

[16] = target: T11, ELF5 (Homo sapiens, UniProt Q9UKW6-2 1-255); conditions: protein: recombinant; tags: N-terminal GST; dsDNA, one strand shown
T11 sequence: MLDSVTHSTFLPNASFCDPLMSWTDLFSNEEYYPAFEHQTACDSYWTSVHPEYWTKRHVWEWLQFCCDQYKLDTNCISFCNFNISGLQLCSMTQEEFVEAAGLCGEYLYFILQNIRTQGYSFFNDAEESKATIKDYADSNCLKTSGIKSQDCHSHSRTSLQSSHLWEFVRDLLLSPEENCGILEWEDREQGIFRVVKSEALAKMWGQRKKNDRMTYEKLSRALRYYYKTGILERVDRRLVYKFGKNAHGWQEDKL
How it was run: as §1

[17] = target: T12, ETV3 (Homo sapiens, UniProt P41162-2 1-143); conditions: protein: recombinant; tags: N-terminal GST; dsDNA, one strand shown
T12 sequence: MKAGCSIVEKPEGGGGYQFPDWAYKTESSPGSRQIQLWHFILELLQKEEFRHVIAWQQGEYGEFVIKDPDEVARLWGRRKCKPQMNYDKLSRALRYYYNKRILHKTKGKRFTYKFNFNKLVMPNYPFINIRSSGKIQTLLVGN
How it was run: as §1

[18] = target: ETV6 (Homo sapiens, UniProt P41212 1-452); conditions: protein: recombinant; tags: N-terminal GST; dsDNA, one strand shown
Sequence of ETV6 (P41212 whole entry): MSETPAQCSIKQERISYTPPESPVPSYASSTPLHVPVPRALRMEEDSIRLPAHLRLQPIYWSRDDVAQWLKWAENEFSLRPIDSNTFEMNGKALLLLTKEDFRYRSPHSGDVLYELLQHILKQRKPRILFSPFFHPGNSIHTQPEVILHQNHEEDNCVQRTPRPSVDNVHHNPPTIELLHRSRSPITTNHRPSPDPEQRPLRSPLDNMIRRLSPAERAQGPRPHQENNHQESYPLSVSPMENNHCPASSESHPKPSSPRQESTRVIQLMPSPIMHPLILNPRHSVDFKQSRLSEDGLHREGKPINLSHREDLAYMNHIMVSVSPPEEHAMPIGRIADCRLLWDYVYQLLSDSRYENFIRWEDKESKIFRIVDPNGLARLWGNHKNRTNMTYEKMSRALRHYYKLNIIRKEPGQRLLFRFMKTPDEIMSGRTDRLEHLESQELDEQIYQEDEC
How it was run: as §1

GCTCAA
binding signal [1]: 1.07 fold enrichment (6-mer frequency, TF over GST control) | binding signal [2]: 1.12 fold enrichment (6-mer frequency, TF over GST control) | binding signal [3]: 1.16 fold enrichment (6-mer frequency, TF over GST control) | binding signal [4]: 1.19 fold enrichment (6-mer frequency, TF over GST control) | binding signal [5]: 1.16 fold enrichment (6-mer frequency, TF over GST control) | binding signal [6]: 1.03 fold enrichment (6-mer frequency, TF over GST control) | binding signal [7]: 1.1 fold enrichment (6-mer frequency, TF over GST control) | binding signal [8]: 1.11 fold enrichment (6-mer frequency, TF over GST control) | binding signal [9]: 1.31 fold enrichment (6-mer frequency, TF over GST control) | binding signal [10]: 1.1 fold enrichment (6-mer frequency, TF over GST control) | binding signal [11]: 1.08 fold enrichment (6-mer frequency, TF over GST control) | binding signal [12]: 1.13 fold enrichment (6-mer frequency, TF over GST control) | binding signal [13]: 1.11 fold enrichment (6-mer frequency, TF over GST control) | binding signal [14]: 1.04 fold enrichment (6-mer frequency, TF over GST control) | binding signal [15]: 1.16 fold enrichment (6-mer frequency, TF over GST control) | binding signal [16]: 1 fold enrichment (6-mer frequency, TF over GST control) | binding signal [17]: 1.04 fold enrichment (6-mer frequency, TF over GST control) | binding signal [18]: 1.1 fold enrichment (6-mer frequency, TF over GST control)

Reference: article PMC7862700, “An all-to-all approach to the identification of sequence-specific readers for epigenetic DNA modifications on cytosine”
